Reference: PubChem BioAssay (NCI)
This is part of a sample that, as a whole, favours compounds with a hit. Of some 79,000 tested, about 15% had one in any assay. Values without a mark were called inactive. The source made the active and inactive calls. Rule as the data show it: active = growth inhibition above about 70%; inactive = the rest.

Columns and labels:
[1] = NCI Yeast Anticancer Drug Screen. Data for the wt1 strain (AID 149);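 also: 0% = growth of vehicle-treated wt1 cultures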; conditions: S. cerevisiae wt1 strain (SPY 50644) growth inhibition, hits give high values
How it was run: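 Yeast wt1 strain exposed to compounds; growth inhibition measured relative to vehicle-treated controls.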

[2] = NCI Yeast Anticancer Drug Screen. Data for the rad50EPP+ strain (AID 151);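 also: 0% = growth of vehicle-treated control cultures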; conditions: S. cerevisiae rad50 mutant strain, hits give high values
How it was run: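 Yeast strain carrying rad50 alteration (rad50EPP+) exposed to compounds; growth inhibition measured relative to vehicle-treated controls.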

[3] = NCI Yeast Anticancer Drug Screen. Data for the rad50 strain (AID 155);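 also: 0% = growth of vehicle-only cultures of the same strain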; conditions: S. cerevisiae rad50 strain growth inhibition, hits give high values
How it was run: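 Yeast carrying a defined DNA repair defect were exposed to test compounds, and growth was compared with vehicle-treated controls to give percent inhibition.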

[4] = NCI Yeast Anticancer Drug Screen. Data for the mec2-1 strain (AID 157); conditions: S. cerevisiae mec2-1 strain, hits give high values
How it was run: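 mec2-1 yeast strain, carrying an alteration in DNA damage repair or cell cycle control, was exposed to compounds; growth inhibition was measured relative to vehicle-treated controls.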

[5] = NCI Yeast Anticancer Drug Screen. Data for the sgs1 mgt1 strain (AID 161);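 also: 0% = growth of cultures given vehicle only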; conditions: S. cerevisiae sgs1 mgt1 strain, hits give high values
How it was run: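 Compounds are added to genetically altered yeast, and growth is compared with cultures given vehicle alone to give percent inhibition.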

[6] = NCI Yeast Anticancer Drug Screen. Data for the CLN2oe strain (AID 163);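 also: 0% = growth of vehicle-only control cultures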; conditions: S. cerevisiae CLN2oe strain, hits give high values
How it was run: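 Yeast cells carrying a defined cell-cycle control alteration were exposed to test compounds. Growth inhibition was scored against vehicle-treated control cultures.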

[7] = NCI Yeast Anticancer Drug Screen. Data for the cln2 rad14 strain (AID 165);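 also: 0% = growth equal to vehicle treated cultures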; conditions: S. cerevisiae cln2 rad14 strain, hits give high values
How it was run: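 Yeast carrying cln2 and rad14 alterations (cell cycle control and DNA damage repair) were exposed to compounds. Growth inhibition was measured against vehicle-treated controls.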

[8] = NCI Yeast Anticancer Drug Screen. Data for the bub3 strain (AID 167); conditions: S. cerevisiae bub3 mutant strain, hits give high values
How it was run: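 Compounds were applied to a genetically altered yeast strain carrying a cell-cycle control defect. Growth inhibition was scored against vehicle-treated controls.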

[9] = NCI Yeast Anticancer Drug Screen. Data for the wt2 strain (AID 169);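 also: 0% = growth of vehicle-treated yeast cultures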; conditions: S. cerevisiae wt2 strain growth inhibition, hits give high values
How it was run: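 Yeast cells were exposed to test compounds, and growth inhibition was measured relative to vehicle-treated controls.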

[10] = NCI Yeast Anticancer Drug Screen. Data for the mlh1 strain (AID 171);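 also: 0% = growth of vehicle-treated control cultures of the same strain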; conditions: S. cerevisiae mlh1 strain growth inhibition, hits give high values
How it was run: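 Yeast carrying a defined genetic alteration in DNA damage repair or cell cycle control were exposed to test compounds. Growth inhibition was measured relative to vehicle-treated controls.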

[11] = NCI Yeast Anticancer Drug Screen. Data for the sgs1 strain (AID 173);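 also: 0% = growth of vehicle-only control cultures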; conditions: S. cerevisiae sgs1 mutant, hits give high values
How it was run: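 Yeast mutant strains carrying defined defects in DNA damage repair or cell cycle control were exposed to test compounds. Growth inhibition was scored against vehicle-treated controls.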

[12] = NCI Yeast Anticancer Drug Screen. Data for the mlh1 rad18 strain (AID 175); conditions: S. cerevisiae mlh1 rad18 strain growth inhibition, hits give high values
How it was run: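 Growth inhibition of the yeast strain was measured after compound exposure and expressed relative to vehicle-treated controls. The strain carries defined defects in DNA damage repair.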

[13] = NCI Yeast Anticancer Drug Screen. Data for the rad18 strain (AID 177); conditions: S. cerevisiae rad18 mutant growth inhibition, hits give high values
How it was run: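 Yeast carrying a defined DNA damage repair alteration were exposed to compounds. Growth inhibition was expressed relative to vehicle-treated controls.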

[14] = at 5.0 µM (retest, dose inferred, filed as 0.5)
[15] = at 50.0 µM (retest, dose inferred, filed as 5.0)

In the case of `CN(C)Cc1cccc(CN(C)C)[c]1[Sn]([Br])([c]1ccccc1)[c]1ccccc1`, the growth inhibition ([1]; at 1.2 µM) is reported as 20%, the growth inhibition ([1]; at 3.7 µM) is reported as 36% and the growth inhibition ([1]; at 11.0 µM) is reported as 49%. For the same molecule, the growth inhibition ([1]; at 33.0 µM) was 58%, the growth inhibition ([1]; at 100.0 µM) was 96% (active) and the growth inhibition ([2]; at 1.2 µM) was 19%. For the same molecule, the growth inhibition ([2]; at 3.7 µM) was 32%, the growth inhibition ([2]; at 11.0 µM) was 30% and the growth inhibition ([2]; at 33.0 µM) was 36%. The growth inhibition ([2]; at 100.0 µM) was 39%, the growth inhibition ([3]; at 1.2 µM) was 30% and the growth inhibition ([3]; at 3.7 µM) was 62%. For the same molecule, the growth inhibition [3, 14] was 44%, the growth inhibition ([3]; at 11.0 µM) was 69% and the growth inhibition ([3]; at 33.0 µM) was 82% (active). For the same molecule, the growth inhibition [3, 15] was 94% (active), the growth inhibition ([3]; at 50.0 µM) was 81.8% (active) and the growth inhibition ([3]; at 100.0 µM) was 97% (active). The growth inhibition ([4]; at 1.2 µM) was 2%, the growth inhibition ([4]; at 3.7 µM) was 22% and the growth inhibition [4, 14] was 47%. The growth inhibition ([4]; at 11.0 µM) was 42%, the growth inhibition ([4]; at 33.0 µM) was 56% and the growth inhibition [4, 15] was 98% (active). For the same molecule, the growth inhibition ([4]; at 50.0 µM) was 86.2% (active), the growth inhibition ([4]; at 100.0 µM) was 94% (active) and the growth inhibition [5, 14] was 18%. For the same molecule, the growth inhibition [5, 15] was 95% (active), the growth inhibition ([5]; at 50.0 µM) was 88.8% (active) and the growth inhibition ([6]; at 1.2 µM) was -8%. It also gave a growth inhibition ([6]; at 3.7 µM) of 1%, a growth inhibition ([6]; at 11.0 µM) of 15% and a growth inhibition ([6]; at 33.0 µM) of 30%. For the same molecule, the growth inhibition ([6]; at 100.0 µM) was 91% (active), the growth inhibition [7, 14] was 13% and the growth inhibition [7, 15] was 66%. The growth inhibition ([7]; at 50.0 µM) was 86.9% (active), the growth inhibition ([8]; at 1.2 µM) was -7% and the growth inhibition ([8]; at 3.7 µM) was 6%. It also gave a growth inhibition [8, 14] of 32%, a growth inhibition ([8]; at 11.0 µM) of 18% and a growth inhibition ([8]; at 33.0 µM) of 50%. For the same molecule, the growth inhibition [8, 15] was 95% (active), the growth inhibition ([8]; at 50.0 µM) was 88.8% (active) and the growth inhibition ([8]; at 100.0 µM) was 95% (active). It also gave a growth inhibition ([9]; at 1.2 µM) of 10%, a growth inhibition ([9]; at 3.7 µM) of 13% and a growth inhibition ([9]; at 11.0 µM) of 41%. For the same molecule, the growth inhibition ([9]; at 33.0 µM) was 87% (active), the growth inhibition ([9]; at 100.0 µM) was 97% (active) and the growth inhibition ([10]; at 1.2 µM) was -2%. The growth inhibition ([10]; at 3.7 µM) was 23%, the growth inhibition ([10]; at 11.0 µM) was 37% and the growth inhibition ([10]; at 33.0 µM) was 60%. The growth inhibition ([10]; at 100.0 µM) was 96% (active), the growth inhibition ([11]; at 1.2 µM) was 8% and the growth inhibition ([11]; at 3.7 µM) was 44%. For the same molecule, the growth inhibition ([11]; at 11.0 µM) was 66%, the growth inhibition ([11]; at 33.0 µM) was 81% (active) and the growth inhibition ([11]; at 100.0 µM) was 97% (active). The growth inhibition [12, 14] was 44%, the growth inhibition [12, 15] was 98% (active) and the growth inhibition ([12]; at 50.0 µM) was 90.7% (active). The growth inhibition ([13]; at 1.2 µM) was 42%, the growth inhibition ([13]; at 3.7 µM) was 67% and the growth inhibition ([13]; at 11.0 µM) was 74% (active). The growth inhibition ([13]; at 33.0 µM) was 82% (active) and the growth inhibition ([13]; at 100.0 µM) was 97% (active).
